Data reported in PubChem BioAssay.

biological target: Fibroblast growth factor 10 (Homo sapiens) (UniProt O15520); experiment: FGF10 binders on small-molecule microarrays, primary screen, biochemical, small-molecule microarray, 635 nm fluorescence (AID 1102); settings: FGF10 binding, fluorescence 635 nm, higher = more signal
Sequence (O15520 whole entry, looked up): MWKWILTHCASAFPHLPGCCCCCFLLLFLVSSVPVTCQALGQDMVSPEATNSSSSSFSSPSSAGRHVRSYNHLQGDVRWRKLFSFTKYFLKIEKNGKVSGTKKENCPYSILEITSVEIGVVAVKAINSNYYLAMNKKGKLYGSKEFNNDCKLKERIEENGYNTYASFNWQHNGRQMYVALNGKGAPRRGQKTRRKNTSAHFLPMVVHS

Structure (SMILES)	composite z-score
COc1ccc(OC[C@@H]2CC3[C@@H](c4ccc(Br)cc4)[C@H](C)CC[C@H]3C(=O)O2)cc1 (stereo partly specified)	0.638
COC(=O)[C@H](C)NC(=O)CCC1CC(OC(=O)NCCc2ccc(F)cc2)CC2(CCCC(COC(=O)NCC3CCCCC3)O2)O1 (stereo partly specified)	0.938
COC(=O)[C@H](C)NC(=O)CCC1CC(OC(=O)NCc2cccc3ccccc23)CC2(CCCC(COC(=O)NCCC(C)C)O2)O1 (stereo partly specified)	0.481
O=C1[C@H]2[C@H]3[C@H](O)[C@H](O)CC(=NOC[C@@H](O)COCc4ccco4)[C@@H]3CC[C@H]2C(=O)N1c1cccc(Oc2ccccc2)c1	-0.25
CCOC(=O)NN=C1C[C@@H](O)[C@@H](O)[C@@H]2[C@@H]3C(=O)N(C[C@@H]4CCCO4)C(=O)[C@@H]3CC[C@H]12	0.515
C[C@@H](c1ccccc1)N1C(=O)[C@H]2[C@H]3[C@H](O)[C@H](O)CC(=NOCc4ccccc4)[C@@H]3CC[C@H]2C1=O	-0.222
CCOC(=O)[C@H](Cc1ccccc1)NC(=O)CCC1CC(OC(=O)NCc2ccc3c(c2)OCO3)CC2(CCCC(COC(=O)NCCOc3ccccc3)O2)O1 (stereo partly specified)	0.881
C[C@H]1CC[C@H]2C(=O)N[C@H](Cc3ccccc3)C(=O)N2[C@@H]1c1ccccc1	0.136
CCN1C(=O)[C@H]2[C@H]3[C@H](O)[C@H](O)CC(=NOCC[C@@H]4C=C[C@H](OC(C)=O)[C@@H](COC(C)=O)O4)[C@@H]3CC[C@H]2C1=O	0.476
CCCNC(=O)OC[C@H]1O[C@H](CCON=C[C@@H](NS(=O)(=O)c2ccc(C)cc2)[C@H](C)C=CCC(=O)OC)C=C[C@@H]1Oc1ccc(OC)cc1	-0.0511
C#CCCCON=C1C[C@@H](O)[C@@H](O)[C@@H]2[C@@H]3C(=O)N(C[C@@H]4CCCO4)C(=O)[C@@H]3CC[C@H]12	0.331
CC(C)CON=C1C[C@@H](O)[C@@H](O)[C@@H]2[C@@H]3C(=O)N(c4ccc(F)cc4F)C(=O)[C@@H]3CC[C@@H]12	0.585
O=C1C=C[C@@H](O)[C@@H]2[C@@H]3C(=O)N(Cc4ccccc4)C(=O)[C@@H]3CC[C@@H]12	0.659
CC1(C)O[C@H]2OC([C@H](O)CON3C(=O)c4ccccc4C3=O)[C@H](O)[C@H]2O1 (stereo partly specified)	0.0612
C[C@H]1CC[C@H]2C(=O)OC(COc3ccc(C(C)(C)C)cc3)CN2[C@@H]1c1ccc(Br)cc1 (stereo partly specified)	0.172
CC1(C)O[C@H]2O[C@H]([C@H](O)CON=C3[C@H]4CCn5c(=O)n(-c6ccccc6)c(=O)n5[C@H]4[C@H](O)[C@@H]4O[C@H]34)[C@H](O)[C@H]2O1	0.174
CC(C)=CCCC(C)=CCON=C1C[C@@H](O)[C@@H](O)[C@@H]2[C@@H]3C(=O)N(c4cccc(Oc5ccccc5)c4)C(=O)[C@@H]3CC[C@H]12	0.411
CCOC(=O)[C@H](Cc1ccccc1)NC(=O)CCC1CC(OC(=O)NCc2cccc3ccccc23)CC2(CCCC(COC(=O)NCc3ccc4c(c3)OCO4)O2)O1 (stereo partly specified)	0.587
CCCC[C@H]1CN2[C@@H](CC[C@@H](C)[C@@H]2c2ccc(Br)cc2)C(=O)O1	0.28
CCOC(=O)[C@H](CC(C)C)NC(=O)CCC1CC(OC(=O)NCc2ccc3c(c2)OCO3)CC2(CCCC(COC(=O)NCCOc3ccccc3)O2)O1 (stereo partly specified)	0.866
CCOC(=O)NN=C1C[C@@H](O)[C@@H](O)[C@@H]2[C@@H]3C(=O)N(CC)C(=O)[C@@H]3CC[C@H]12	0.125
COc1ccc(COC(=O)NN=C2C[C@@H](O)[C@@H](O)[C@@H]3[C@@H]4C(=O)N([C@@H](C)c5ccccc5)C(=O)[C@@H]4CC[C@@H]23)cc1	0.132
CCN1C(=O)[C@H]2[C@H]3[C@H](O)[C@H](O)CC(=NO[C@H](C)c4cn([C@@H]5COC[C@H]5O)nn4)[C@@H]3CC[C@H]2C1=O	0.46
C[C@@H]1CC[C@H]2C(=O)O[C@@H](COc3ccc(C(C)(C)C)cc3)CN2[C@H]1c1ccc(Br)cc1	0.0543
CO[C@H]1COC(=O)CC=C[C@@H](C)COC(=O)[C@H]2CCCN2C(=O)CC=C[C@H]1C	0.756
CC(CCN1CCCc2nc(C)c(C)cc21)=NO[C@@H](C)c1cn([C@H](CO)Cc2ccccc2)nn1	0.817
